# Screening data deposited in PubChem BioAssay by several laboratories.
# Mcl1 Bid PPI: disrupts binding of human Mcl-1 to Bid peptide. Q07820. TR-FRET Mcl-1/Bid-Dy647 peptide binding, 1536-well. inhibition, % at 21.7 µM. 0.97% of 220,000 active. AID 1021;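 active = compounds that cut the binding signal by more than half at the single screening dose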;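 also: His-tagged Mcl-1 with europium anti-His antibody binding Bid BH3 peptide; 0% = Mcl-1 plus peptide wells and 100% = peptide-only wells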
# eIF4E 4G PPI: inhibitors of eIF4E and eIF4G interaction in translation initiation; P63073+Q04637; 0.37% of 220,000 active; TR-FRET eIF4E-eIF4GI(517-606) binding, 2 h; AID 782; inhibition, % at 21.7 µM;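 active = inhibition above about 30%, limit read from the data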;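 also: 0% = full FRET control wells and 100% = background wells lacking eIF4GI fragment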
# Target sequence (P63073 whole entry, looked up, the tested form may be a part): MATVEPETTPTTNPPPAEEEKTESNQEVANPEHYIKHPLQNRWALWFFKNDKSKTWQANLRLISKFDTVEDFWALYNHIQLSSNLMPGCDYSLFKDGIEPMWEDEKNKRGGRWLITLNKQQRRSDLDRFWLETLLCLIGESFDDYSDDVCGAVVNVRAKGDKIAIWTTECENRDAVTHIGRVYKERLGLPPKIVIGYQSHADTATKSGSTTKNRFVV
# Target sequence (Q04637 whole entry, looked up, the tested form may be a part): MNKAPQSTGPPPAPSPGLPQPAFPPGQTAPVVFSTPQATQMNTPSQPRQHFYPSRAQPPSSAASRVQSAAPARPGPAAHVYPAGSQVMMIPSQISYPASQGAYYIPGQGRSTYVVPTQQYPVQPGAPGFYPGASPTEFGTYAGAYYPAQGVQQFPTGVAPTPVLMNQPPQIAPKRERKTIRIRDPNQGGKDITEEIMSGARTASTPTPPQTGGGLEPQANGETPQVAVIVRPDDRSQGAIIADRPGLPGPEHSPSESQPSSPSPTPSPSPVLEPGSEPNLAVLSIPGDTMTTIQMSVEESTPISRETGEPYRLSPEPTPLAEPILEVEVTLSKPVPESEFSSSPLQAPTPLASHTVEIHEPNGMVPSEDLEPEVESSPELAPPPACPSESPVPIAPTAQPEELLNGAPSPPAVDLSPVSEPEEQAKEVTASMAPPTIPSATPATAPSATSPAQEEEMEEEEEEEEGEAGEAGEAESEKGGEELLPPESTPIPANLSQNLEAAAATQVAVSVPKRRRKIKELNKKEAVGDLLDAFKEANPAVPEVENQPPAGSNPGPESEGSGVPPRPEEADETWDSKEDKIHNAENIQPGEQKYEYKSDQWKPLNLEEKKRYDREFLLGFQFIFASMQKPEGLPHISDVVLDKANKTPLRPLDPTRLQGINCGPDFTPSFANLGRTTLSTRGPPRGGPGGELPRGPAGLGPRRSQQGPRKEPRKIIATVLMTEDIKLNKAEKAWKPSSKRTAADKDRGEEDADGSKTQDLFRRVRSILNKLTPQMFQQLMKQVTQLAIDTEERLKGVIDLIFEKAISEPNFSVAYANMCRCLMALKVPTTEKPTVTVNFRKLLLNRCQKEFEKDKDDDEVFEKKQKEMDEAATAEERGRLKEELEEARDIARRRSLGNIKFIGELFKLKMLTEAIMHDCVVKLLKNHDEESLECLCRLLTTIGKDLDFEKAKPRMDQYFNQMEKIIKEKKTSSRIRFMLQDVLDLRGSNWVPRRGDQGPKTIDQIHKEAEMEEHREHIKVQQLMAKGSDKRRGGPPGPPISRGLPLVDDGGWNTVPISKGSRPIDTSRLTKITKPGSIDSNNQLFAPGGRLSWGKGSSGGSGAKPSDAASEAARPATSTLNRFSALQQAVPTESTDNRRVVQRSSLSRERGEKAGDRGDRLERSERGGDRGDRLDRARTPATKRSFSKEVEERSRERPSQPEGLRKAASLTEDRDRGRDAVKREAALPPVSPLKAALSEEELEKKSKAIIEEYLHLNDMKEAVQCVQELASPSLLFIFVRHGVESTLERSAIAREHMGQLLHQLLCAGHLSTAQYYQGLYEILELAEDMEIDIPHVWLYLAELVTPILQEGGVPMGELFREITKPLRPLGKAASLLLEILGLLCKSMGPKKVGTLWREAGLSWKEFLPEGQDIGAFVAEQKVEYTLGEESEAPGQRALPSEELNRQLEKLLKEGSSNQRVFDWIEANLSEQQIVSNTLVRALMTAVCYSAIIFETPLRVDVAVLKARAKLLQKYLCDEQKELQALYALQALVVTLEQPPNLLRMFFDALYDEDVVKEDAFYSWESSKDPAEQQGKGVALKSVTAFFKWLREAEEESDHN
# 14-3-3 Bad inh: disrupts binding of bovine 14-3-3 zeta to phospho-Bad peptide; P63103; TR-FRET 14-3-3zeta/Dy647-pBad peptide displacement, 1 h; inhibition, % at 21.7 µM; 0.71% of 220,000 active;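 active = inhibition above about 70%, limit read from the data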;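 also: 0% = full 14-3-3 plus peptide FRET controls and 100% = background without 14-3-3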
# Hck-Nef inh: human Hck-Nef kinase inhibition. Recombinant Hck-YEEI plus Nef, Z-Lyte FRET kinase assay. inhibition, % at 20 µM. 0.68% of 220,000 active. AID 463187;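 active = Hck-Nef kinase inhibition above about 50%, limit read from the data; inactive = inhibition below that limit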;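 also: 0% = DMSO with Hck plus Nef and 100% = Hck alone without Nef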
# Mcl1 Noxa PPI: Mcl-1/Noxa interaction inhibition. TR-FRET Mcl-1/Noxa peptide binding, 2 h. inhibition, % at 21.7 µM. 1.5% of 220,000 active;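 active = compounds that cut the protein-peptide binding signal by more than 50% relative to plate controls in a single-dose test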;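 also: His-tagged Mcl-1 with rhodamine Noxa BH3 peptide and terbium anti-His antibody; 0% = Mcl-1 plus Noxa peptide wells and 100% = peptide-only wells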
# Bim-Mcl-1: inhibitors of Bim-Mcl-1 interaction, human. Q07820. Bead-based flow cytometry, Bim peptide-Mcl-1 binding. inhibition, % at 10 µM. 0.1% of 190,000 active; in the data active = inhibition above about 40%;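 also: 0% = no compound tracer wells and 100% = peptide blocker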
# The depositor's hits bear a star; x = no result given; + = active, no number; ! = not confirmed by another sample; [ ] = dose if it differs, or a comment. Most compounds without a hit are left out; they make up all but 3.5% or so of the library.
SMILES,Mcl1 Bid PPI,eIF4E 4G PPI,14-3-3 Bad inh,Hck-Nef inh,Mcl1 Noxa PPI,Bim-Mcl-1
CCOC(=O)c1sc(N)nc1-c1ccccc1,-4.5,-5.4,8.9,1.8,4.9,1.0
O=C(NCc1cn(-c2ccccc2)nc1-c1ccccc1)c1cccc([N+](=O)[O-])c1,-9.5,3.1,-3.0,-1.1,10.3,-6.0
O=C(O)CCCN1C(=O)/C(=C/c2ccc(-c3nc4ccccc4s3)o2)SC1=S,53.3*,-0.2,-1.5,-3.7,102.1*,11.0
CCOC(=O)C1=c2/c(=C/c3ccncc3)c(N)c(C(=O)OC)n2C(=O)C(c2ccncc2)S1 (stereo unspecified),62.4*,13.3,58.1,16.0,30.2,3.0
CCCOC(=O)c1ccc(NC(=O)c2cc(Cl)ccc2OC)cc1,-61.2,5.4,0.6,1.9,5.5,-4.0
Cc1cnc(C(=O)N2CCCC(C(=O)c3cccc(OC(C)C)c3)C2)cn1 (stereo unspecified),-27.9,1.4,-13.5,16.6,-7.2,36.0
COc1ccc(NC(=O)c2nc3nc(C)cc(C(F)F)n3n2)cc1OC,-10.0,4.5,0.2,-6.8,5.4,-1.0
CCOC(=O)c1[nH]c(C)c(C(=O)OCC(=O)N2CCc3ccccc32)c1C,-24.0,2.1,6.3,-20.6,-6.0,0.0
COC(=O)/C=c1/sc2nc3ccccc3n2c1=O,10.7,1.0,3.5,-1.6,-19.7,-17.0
O=C(CN1CCN(CCN2C(=O)c3cccc4cccc(c34)C2=O)CC1)c1ccc(Cl)cc1,-2.5,-1.2,17.4,1.5,39.7,1.0
CC(C)c1cccc(OCCCCN(C)C)c1,8.4,1.1,0.4,2.7,21.5,0.0
COc1cccc(C(CC(=O)NCc2ccco2)NS(=O)(=O)c2ccc(C)cc2)c1OC (stereo unspecified),-17.7,4.0,-7.5,-4.0,1.4,3.0
COc1cc(/C=C(\C#N)c2nc3ccc(C)cc3[nH]2)c([N+](=O)[O-])cc1OC,-6.2,1.0,-6.3,0.7,18.4,-5.0
Oc1cccc(/C=N/NC(=S)Nc2cccnc2)c1O,-89.0,5.0,-6.5,4.3,65.8*,-7.0
COc1ccc(-c2c(=O)n(OCc3ccccn3)c3ccccc3[n+]2[O-])cc1OC,-20.5,0.5,-1.2,0.6,53.8*,-4.0
CCN(c1ccccc1)S(=O)(=O)c1ccc(Cl)c(NC(=O)COC(=O)c2cc(O)c3ccccc3c2O)c1,-48.7,-73.8,10.6,79.9*,54.6*,x
CCOC(=O)CSc1n[nH]c(-c2cccnc2)n1,-6.0,-10.7,-1.9,0.6,52.6*,0.0
CCCCN(C(=O)CSc1nnc(-c2ccc(OC)cc2)n1CC)c1c(N)n(Cc2ccccc2)c(=O)[nH]c1=O,-39.4,-2.1,-18.9,1.9,60.4*,-3.0
Cc1ccc(C2=N/C(=C\c3cccnc3)C(=O)O2)cc1,-6.1,-10.5,10.8,-0.3,5.9,-5.0
CC(=O)Nc1ccc2c(c1)OCCO2,x,x,x,0.8,x,38.0
CCOc1ccc2[nH]c3c(NCCc4ccc(OC)c(OC)c4)ncnc3c2c1,-49.3,2.2,-3.1,9.9,56.7*,x
Nc1nc(-c2ccc(C(=O)O)cc2)cs1,-8.3,1.0,-6.4,22.6,7.7,0.0
CC(=O)Nc1cccc(-c2csc(Nc3ncccn3)n2)c1,-29.8,-3.8,8.8,18.9,29.1,-1.0
O=C(N/N=C/c1cccc([N+](=O)[O-])c1)c1cccs1,6.6,4.1,5.2,6.0,16.2,71.0*
Cc1ccccc1C(=O)Nc1cccc(-c2ccc3nncn3n2)c1,-4.9,1.8,3.9,19.3,3.5,3.0
SMILES,Mcl1 Bid PPI,eIF4E 4G PPI,14-3-3 Bad inh,Hck-Nef inh,Mcl1 Noxa PPI,Bim-Mcl-1
NC(=O)c1cc2ccc(O)cc2oc1=NCc1ccccc1,-11.0,3.0,2.8,103.6*,2.2,-3.0
O=C(O)[C@@H](c1ccccc1)N1Cc2ccccc2C1=O,98.2*,90.2*,91.6*,0.3,16.2,0.0
Cc1nnc(NC(=O)c2sc3nc(-c4cccs4)cc(C(F)(F)F)c3c2N)s1,44.9,4.6,-1.9,-2.2,97.9*,2.0
O=C(c1ccc2nc(-c3ccco3)c(-c3ccco3)nc2c1)N1CCN(c2ccccc2)CC1,-19.3,-19.2,13.7,4.5,52.2*,0.0
ClCC1=Nc2cccc3cccc(c23)N1,-75.0,12.6,8.2,26.8,58.0*,x
COc1cccc(N2CCN(CC(=O)C34CC5CC(CC(C5)C3)C4)CC2)c1,-12.3,-4.8,-14.4,7.3,4.5,0.0
Cc1ccc(Oc2nc3c(C)cccn3c(=O)c2/C=C(\C#N)C(N)=O)cc1,-12.1,40.8*,-2.6,10.1,1.8,x
O=C(Nc1ccccc1N1CCOCC1)c1cccs1,-4.6,0.8,-7.5,8.3,10.9,82.0*
c1ccc2[nH]c(-c3ccnc4ccccc34)nc2c1,8.3,49.1*![fluorescence artefact?],1.2,-6.7,-1.1,-1.0
CN(C)CCOc1ccccc1C(C)(C)C,63.3*,2.6,47.8,1.7,33.3,-7.0
COc1cc(NS(=O)(=O)c2ccc(NC(=S)NC(=O)c3sc4cc(F)ccc4c3Cl)cc2)nc(OC)n1,32.6,0.3,17.2,7.1,87.8*,-16.0
Cc1ccc(/C=C/C(=O)OCC(=O)Nc2cccc(S(=O)(=O)N(C)C)c2)o1,-72.5,4.6,6.2,-25.9,13.7,-12.0
COc1ccc(/C=C/c2nnc(NC(=O)C(C)(C)C)s2)cc1,-15.8,2.4,-1.8,26.8,-7.8,x
O=C(O)c1cc(O)c2c(c1)C(=O)c1cc(O)cc(O)c1C2=O,6.8,8.5,58.1,19.3,61.7*,1.0
O=C(CSc1nnc(COc2ccc3c(c2)CCCC3)o1)Nc1ccc(F)cc1,-16.1,-3.3,87.3*,1.6,-5.8,-4.0
COC(=O)c1c(N)n(-c2cc(OC)cc(OC)c2)c2nc3ccccc3nc12,x,x,x,15.5,x,x
Cc1c(NS(=O)(=O)c2cc(NC(=O)CCN3CCCC(C)C3)ccc2Cl)c(=O)n(-c2ccccc2)n1C (stereo unspecified),-22.2,-2.3,-7.1,19.8,78.3*,0.0
Cc1nc2ccccn2c1-c1csc(Nc2cccc(O)c2)n1,-48.4,1.8,-10.2,25.4,35.8,2.0
O=C(c1ccco1)N1CCN(C(c2ccc(F)cc2)c2nnnn2Cc2cccs2)CC1 (stereo unspecified),62.1*,6.8,89.8*,1.3,25.2,-3.0
CC(Oc1ccccc1F)C(=O)NCCN1CCCCC1 (stereo unspecified),59.2*,-7.3,4.3,1.5,-3.5,2.0
O=C(Nc1ccnc(=O)[nH]1)c1sc2ccccc2c1Cl,58.5*,-14.2,50.8,22.9,10.7,x
CC(C)NC(=O)c1ccc(COCC(F)(F)F)cc1,87.4*,3.5,1.1,3.1,17.4,-3.0
FC(F)(F)c1cnc2c(-c3ccccc3)n[nH]c2c1,-11.0,2.4,-13.3,24.5,10.1,0.0
O=C(NC(NC(=S)Nc1ccccc1C(=O)O)C(Cl)(Cl)Cl)c1cccc([N+](=O)[O-])c1 (stereo unspecified),13.1,13.8,72.8*,2.7,20.0,0.0
